# Assay results published in ChEMBL document CHEMBL3988442, “University of Dundee, Small-Polar-MMV Screening Library” (2021).
# Hit rate of the full screen: of about 48,000 compounds, about 13,000 (27%) showed an effect of 50% or more. The list shows a part of the results.
# Tested on: Wolbachia pipientis
# Test: Anti-Wolbachia Cell-Based Screen
# Format: functional
# Set-up: scale not given: in the data most compounds retested in dose-response had high values
# Conditions: 5 µM
row,SMILES,Percent Effect
1,CN1CC[C@H]2CN(C(=O)c3csc(Cc4ccccc4)n3)C[C@H]21,0.1576%
2,Cc1ccc2nc(NCCN3CCOCC3)n(C)c(=O)c2c1,2.729%
3,CC(C)Nc1cc(N2CCC(n3cc(CCO)nn3)CC2)ncn1,96.69%
4,CC(C)c1nc(Cn2cncn2)n(-c2ccccn2)n1,-15.87%
5,Cn1cc(C(=O)N2CCO[C@@H]3CN(C4CCC4)C[C@@H]3C2)cn1,99.44%
6,Cc1noc(C)c1CN1C(=O)[C@H]2CC[C@@H]1CN(Cc1cccnc1N)C2,18.74%
7,CCOc1cc([C@@H]2N[C@H](c3nccs3)Cc3ccsc32)ccc1OC,100.4%
8,c1ccc(-c2nccc(CNC3CCc4ncnn4C3)n2)cc1 (stereo not drawn),120.1%
9,O=C1CCCN1CCN1CCCCC1Cn1cccn1 (stereo not drawn),-13.35%
10,CCS(=O)(=O)c1ccccc1C(=O)NCc1ccnc(N(C)C)c1,-0.6479%
11,O=C(N1CCCC1)N1CCOCC2(C1)CN(c1ccccc1)C(=O)CO2 (stereo not drawn),96.63%
12,O=C(O)c1cc(NS(=O)(=O)c2cccc(Cl)c2F)ccc1Cl,-8.503%
13,CCC(=O)N1CCCCC1c1nc(CN(C)C(C)=O)cc(N(C)C)n1 (stereo not drawn),86.02%
14,O=C(C1CCCC1)N1CC[C@]2(O)CCN(Cc3ncccn3)C[C@@H]2C1,-5.051%
15,O=C(O)C(F)(F)F.O=C(c1ccc[nH]1)N1CC[C@@H](OCC2CC2)[C@@H]1Cc1cccnc1,9.663%
16,CCOCC1c2c(ncn2C(C)C)CCN1C(=O)C1CC1 (stereo not drawn),9.389%
17,CC(C)Oc1ccc(Cl)c(C(=O)N2CCN(CCO)CC2)n1,76.59%
18,CCCN(CC)Cc1ccc(C(=O)NCC2COCCO2)c(=O)[nH]1 (stereo not drawn),-4.085%
19,Cn1cc(CN2CCC3(C2)CN(Cc2ccsc2)C3)cn1.O=C(O)C(F)(F)F.O=C(O)C(F)(F)F,-10.11%
20,CC(NC(=O)Cn1cc(-c2ccccc2)cn1)C1CC1 (stereo not drawn),82.35%
21,Cc1oc(C(C)C)cc1C(=O)N1C[C@H]2CC[C@@H]1CN(c1ncccn1)C2,6.387%
22,Cc1ccc(CS(=O)(=O)N2CC[C@H]3[C@H]2CCN3C)cc1,6.881%
23,CC(=O)N1[C@H](Cn2cncn2)C[C@@H]2CN(Cc3cccnc3)CC[C@@H]21.O=C(O)C(F)(F)F.O=C(O)C(F)(F)F,-6.622%

row,SMILES,Percent Effect
1,COc1ccc(CN2CCOC3(CCCN(c4nnc(C)o4)C3)C2)cc1.O=C(O)C(F)(F)F (stereo not drawn),-9.107%
2,Cc1ccc([C@@H]2CN(C(=O)c3ccsc3)C[C@H]2NC(=O)C2CC2)cc1,-0.5207%
3,CNS(=O)(=O)c1ccc(CN2CCCN(Cc3ccncc3)CC2)cc1,21.96%
4,O=C(CSCC1CC1)N1CCCC(c2nccn2Cc2ccccn2)C1 (stereo not drawn),-4.276%
5,CCCc1nc(N(C)Cc2cnc(NC)nc2)c2cnn(C)c2n1,3.632%
6,Cc1ccc(NC(=O)N(C)C)c(C(=O)OCC(=O)NC2CCCC2)c1,-9.857%
7,OC1CCN(Cc2ccc(CNc3ncc(Cl)cc3F)cc2)CC1,12.54%
8,CN(Cc1nc(-c2ccco2)no1)C1CCCN(c2cccnn2)C1 (stereo not drawn),4.985%
9,Cc1cnc(N2CC3(CCN(C(=O)c4ccoc4)C3)C2)nc1,-4.182%
10,O=C(NCC1(c2ccc(F)cc2)CC1)N1CCC2(CCOC2)C1 (stereo not drawn),-4.934%
11,CC(C)N(CCO)C(=O)C1CCC(=O)N(CCc2ccc(Cl)cc2)C1 (stereo not drawn),-6.406%
12,CC(C)CN1C[C@@H]2CN(c3cnccn3)C[C@@H]2C1=O,-19.41%
13,COCC(=O)N1CCCC(c2cccc(-n3ccnc3)n2)C1 (stereo not drawn),83.17%
14,Cc1occc1C(=O)N1CCCC2(CCN(c3ccccc3)C2=O)C1 (stereo not drawn),4.886%
15,Cc1noc(CN(Cc2ccc3c(c2)OCO3)Cc2ccc(C)o2)n1,1.784%
16,CCn1c(C2CCCNC2)nn(CCn2cncn2)c1=O (stereo not drawn),98.85%
17,CN(Cc1cccnc1)c1nccc(N2CCN[C@H]3CS(=O)(=O)C[C@H]32)n1,-2.359%
18,CCOc1cc(CNc2cc(-c3nc(C)no3)ccn2)ccc1OC,-0.8232%
19,N#CCCCS(=O)(=O)NC(=O)c1ccccc1F,-12.54%
20,CC(C)[C@@H]1CN(CC(=O)NCc2ccco2)C[C@H]1NS(=O)(=O)N(C)C,-2.04%
21,CN(C)C(=O)CN1CCC2(C1)CN(CC1CCOC1)C2.O=C(O)C(F)(F)F.O=C(O)C(F)(F)F (stereo not drawn),-5.986%
22,CCCN1CCCN(c2ccc(-n3ccc(C)n3)nn2)CC1,-2.54%
23,COCC1CN(C(=O)c2ccccn2)Cc2nccn2C1 (stereo not drawn),101.9%

row,SMILES,Percent Effect
1,O=C(NCC1(O)CCSC1)c1cccc(-n2cccn2)c1 (stereo not drawn),105.6%
2,Cc1cc(C)nc(Nc2cccc(C3CCCN(CC4CC4)C3)n2)n1 (stereo not drawn),109.6%
3,Cc1oc(-c2ccccc2)nc1CC(=O)NC1=NCCS1,-12.38%
4,O=C(c1ccc(F)cc1)N(CCCO)S(=O)(=O)c1cccs1,17.63%
5,CCn1cc(CN2CCCn3nc(CNC(=O)N(C)C)cc3C2)cn1,15.22%
6,Cc1oc(C(C)C)cc1C(=O)N1C[C@H]2CC[C@@H]1CN(C(=O)N(C)C)C2,-18.45%
7,CC(C)CN1CCC(C(=O)Nc2cc(C(F)(F)F)c[nH]c2=O)CC1,-2.2%
8,O=C(O)C(F)(F)F.O=C1CCC2(CCCN(C(=O)Cc3cccnc3)C2)N1 (stereo not drawn),-30.04%
9,Cc1csc2c(N3CCC(NCCCC4CCOC4)CC3)ncnc12 (stereo not drawn),7.139%
10,CC(=O)c1cc(C(=O)NC2(c3ccccc3)CCC2)n(C)c1,-2.692%
11,COCC(=O)NC[C@H]1CC[C@H](c2nnc(-c3ccncc3)o2)CC1,130.9%
12,O=C1C[C@H]2CC[C@@H](CN1)N2C(=O)CCc1ccccc1,110.6%
13,O=C(O)CSc1nnc(-c2ccn[nH]2)n1-c1cccc(C(F)(F)F)c1,-2.54%
14,CC(=O)c1ccc(N2CCCC(CO)(CCc3ccccc3)C2)nc1 (stereo not drawn),11.39%
15,Cc1ncsc1C(=O)NCCN1CCCCCC1=O,95.46%
16,CC(C1CC1)N(C)Cc1nnc(-c2ccco2)o1 (stereo not drawn),-0.554%
17,COC(=O)CCNC(=O)c1nnn(-c2ccc(C)cc2)c1C1CC1,120.1%
18,Cc1ccc2c(n1)N(Cc1cccnc1)CCN(C(=O)C1CC=CC1)C2,112.8%
19,Cn1ccnc1COc1ccc(CN2CCN(CCO)CC2)cc1,-5.223%
20,COCC(O)CNC(=O)c1coc(COc2ccc3sc(C)nc3c2)n1 (stereo not drawn),-2.868%
21,CN(Cc1cccnc1)C1CC2(CCN(c3ncccn3)CC2)C1.O=C(O)C(F)(F)F.O=C(O)C(F)(F)F,96.99%
22,O=C(NCC1(Sc2ccccc2)CC1)c1ccc(=O)[nH]n1,98.28%
